The target in assay [1] is Retinoic acid receptor RXR-alpha (Homo sapiens) (UniProt P19793). Nature of the assay: ATG_RXRa_TRANS: Attagene TRANS-FACTORIAL HepG2 Assay for human Retinoid X Receptor alpha (RXRa) (AID 2283012; active = hit-call score of the fitted dose curve at least 0.9, where 1 is the maximum). An outline of the steps:
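Chimeric NR-GAL4 trans-activation in HepG2, 24 h treatment; reporter transcripts quantified by fluorescence on capillary electrophoresis, analysed for upward change from DMSO.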

For assay [2], the target named is human Retinoid X Receptor beta (RXRb), RXRB (gene 6257) (UniProt P28702). Nature of the assay: ATG_RXRb_TRANS: Attagene TRANS-FACTORIAL HepG2 Assay for human Retinoid X Receptor beta (RXRb) (AID 2283013; active = hit-call score of the fitted dose curve at least 0.9, where 1 is the maximum). An outline of the steps: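 After a 24 h incubation with test chemical, transfected HepG2 cells carrying NR-Gal4 fusions and GAL4-UAS reporter transcription units yield RNA whose reporter cDNA is FAM-labelled, HpaI-cut and sized by capillary electrophoresis; increases over DMSO are scored.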

Assay [3] deals with human Thyroid Receptor alpha (THRa1), THRA (gene 7067) (UniProt P10827). The assay is described as follows: ATG_THRa1_TRANS: Attagene TRANS-FACTORIAL HepG2 Assay for human Thyroid Receptor alpha (THRa1) (AID 2283014; active = hit-call score of the fitted dose curve at least 0.9, where 1 is the maximum). An outline of the steps: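 Transcripts from GAL4-UAS-driven reporters, measured after 24 h compound exposure by RT-PCR plus capillary electrophoresis of 6-FAM-labeled fragments, were fitted for gain of signal relative to DMSO. Cells: transiently transfected HepG2 expressing NR-Gal4 chimeras.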

Read-out in assay [4]: E-selectin (Homo sapiens) (UniProt P16581)
Nature of the assay: BSK_3C_Eselectin: BioMAP Diversity Plus: 3C Assay for Eselectin Biomarker Activity (AID 2283015).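 For outcome: cell surface E-selectin protein quantified by ELISA 24 h after dosing.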 Particulars: primary human endothelial cells (HUVEC); actives raise or lower the signal. An outline of the steps:
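E-selectin ELISA readout, fitted bidirectionally relative to DMSO, taken 24 h post-dosing in HUVEC cultures of the 3C system. Overt cytotoxicity tracked with sulforhodamine B staining of parallel wells.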

Read-out in assay [5]: Interleukin-1 alpha (IL1a), IL1A (gene 3552)
The assay is described as follows: BSK_BE3C_IL1a: BioMAP Diversity Plus: BE3C Assay for Interleukin-1 alpha (IL1a) Biomarker Activity (AID 2283016). Particulars: primary human bronchial epithelial cells; actives raise or lower the signal. An outline of the steps: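 Measured in human lung primary bronchial epithelial cells: IL-1a by ELISA at 24 h after dosing, with bidirectional fitting against DMSO.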

Read-out in assay [6]: Monocyte Chemoattractant Protein-1 (MCP1), CCL2 (gene 6347)
The assay is described as follows: BSK_3C_MCP1: BioMAP Diversity Plus: 3C Assay for Monocyte Chemoattractant Protein-1 (MCP1) Biomarker Activity (AID 2283017). Particulars: primary human endothelial cells (HUVEC); actives raise or lower the signal. An outline of the steps:
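MCP-1 was measured by ELISA 24 h after dosing in primary HUVEC 3C cultures and fitted in both directions relative to DMSO; cytotoxicity was checked by SRB total-protein staining in parallel wells.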

Read-out in assay [7]: Monocyte Chemoattractant Protein-1 (MCP1), CCL2 (gene 6347)
The assay is described as follows: BSK_4H_MCP1: BioMAP Diversity Plus: 4H Assay for Monocyte Chemoattractant Protein-1 (MCP1) Biomarker Activity (AID 2283018). To be noted: primary human endothelial cells (HUVEC); actives raise or lower the signal. An outline of the steps:
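Primary human umbilical vein endothelium is exposed to chemical for 24 h before MCP-1 is assayed by ELISA. Concentration-response fitted bidirectionally relative to DMSO.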

Read-out in assay [8]: Human Leukocyte Antigen - DR isotype (HLADR), HLA-DRA (gene 3122)
Nature of the assay: BSK_3C_HLADR: BioMAP Diversity Plus: 3C Assay for Human Leukocyte Antigen - DR isotype (HLADR) Biomarker Activity (AID 2283019).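 For outcome: ELISA of cell-surface HLA-DR on HUVEC 24 h after dosing.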 To be noted: primary human endothelial cells (HUVEC); actives raise or lower the signal. The method in brief: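 Bidirectional fitting against DMSO was applied to the HLA-DR ELISA signal from human umbilical vein endothelial cells, 24 h post-dose. Cytotoxicity came from parallel SRB total-protein staining; 3C proliferation was counted by SRB at 48 h.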

Read-out in assay [9]: Interleukin-8 (IL8), CXCL8 (gene 3576)
Nature of the assay: BSK_3C_IL8: BioMAP Diversity Plus: 3C Assay for Interleukin-8 (IL8) Biomarker Activity (AID 2283020). To be noted: primary human endothelial cells (HUVEC); actives raise or lower the signal. The method in brief: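 Using DMSO-treated wells as the baseline, bidirectional curve fitting was applied to ELISA-measured IL-8 from human umbilical vein endothelial cultures sampled 24 h after compound addition.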

Inconclusive results are not listed. Activity calls are given as the source filed them. Rule for the calls, unless noted: active = hit-call score of the fitted dose curve at least 0.9, where 1 is the maximum; inactive = score below 0.9.

For orientation: AC50 means the midpoint of the concentration-response curve, whichever way the signal moves.

Retinoic acid receptor RXR-alpha (Homo sapiens), sequence (P19793 whole entry, looked up, the tested form may be a part): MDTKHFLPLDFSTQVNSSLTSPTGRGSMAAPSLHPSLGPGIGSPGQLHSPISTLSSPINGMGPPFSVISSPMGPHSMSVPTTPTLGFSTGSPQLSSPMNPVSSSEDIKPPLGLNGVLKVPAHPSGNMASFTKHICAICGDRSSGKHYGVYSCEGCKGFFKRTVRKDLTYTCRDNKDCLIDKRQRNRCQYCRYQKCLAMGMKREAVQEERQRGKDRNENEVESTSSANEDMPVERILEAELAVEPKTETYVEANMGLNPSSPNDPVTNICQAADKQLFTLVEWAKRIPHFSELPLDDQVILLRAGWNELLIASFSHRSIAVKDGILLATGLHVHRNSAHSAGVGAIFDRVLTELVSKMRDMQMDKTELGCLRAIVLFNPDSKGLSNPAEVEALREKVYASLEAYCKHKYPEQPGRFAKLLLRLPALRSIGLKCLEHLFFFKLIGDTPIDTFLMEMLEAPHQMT
human Retinoid X Receptor beta (RXRb), RXRB (gene 6257), sequence (P28702 whole entry, looked up, the tested form may be a part): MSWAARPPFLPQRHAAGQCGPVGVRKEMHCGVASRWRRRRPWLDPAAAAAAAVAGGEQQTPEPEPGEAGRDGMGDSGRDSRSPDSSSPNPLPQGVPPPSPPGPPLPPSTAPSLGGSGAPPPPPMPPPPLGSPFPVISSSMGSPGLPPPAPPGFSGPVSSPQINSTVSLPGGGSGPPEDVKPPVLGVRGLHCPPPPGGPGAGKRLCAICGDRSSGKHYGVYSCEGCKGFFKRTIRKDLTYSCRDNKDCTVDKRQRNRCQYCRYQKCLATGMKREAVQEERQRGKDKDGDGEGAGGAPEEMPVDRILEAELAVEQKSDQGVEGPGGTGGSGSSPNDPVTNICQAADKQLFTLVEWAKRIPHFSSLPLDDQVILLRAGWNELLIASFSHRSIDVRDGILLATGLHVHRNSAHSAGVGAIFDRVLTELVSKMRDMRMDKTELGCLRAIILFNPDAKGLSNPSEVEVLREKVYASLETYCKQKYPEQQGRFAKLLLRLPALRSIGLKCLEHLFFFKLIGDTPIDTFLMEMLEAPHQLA
E-selectin (Homo sapiens), sequence (P16581 whole entry, looked up): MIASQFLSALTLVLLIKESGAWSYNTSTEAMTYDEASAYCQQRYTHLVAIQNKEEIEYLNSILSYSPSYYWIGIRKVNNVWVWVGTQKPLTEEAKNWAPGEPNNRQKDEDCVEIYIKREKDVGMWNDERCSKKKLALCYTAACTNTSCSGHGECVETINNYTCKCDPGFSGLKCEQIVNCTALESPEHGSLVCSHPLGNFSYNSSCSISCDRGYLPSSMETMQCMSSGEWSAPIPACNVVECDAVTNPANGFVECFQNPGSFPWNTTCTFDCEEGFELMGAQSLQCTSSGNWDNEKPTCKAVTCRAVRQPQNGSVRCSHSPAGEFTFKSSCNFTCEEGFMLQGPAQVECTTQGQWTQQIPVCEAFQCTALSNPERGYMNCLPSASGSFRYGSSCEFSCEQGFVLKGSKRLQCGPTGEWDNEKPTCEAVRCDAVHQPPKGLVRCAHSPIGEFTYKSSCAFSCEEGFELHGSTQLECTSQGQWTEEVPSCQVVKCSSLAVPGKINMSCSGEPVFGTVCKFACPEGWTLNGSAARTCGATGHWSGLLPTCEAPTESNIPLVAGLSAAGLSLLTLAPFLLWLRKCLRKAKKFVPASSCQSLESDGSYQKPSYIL
human Thyroid Receptor alpha (THRa1), THRA (gene 7067), sequence (P10827 whole entry, looked up, the tested form may be a part): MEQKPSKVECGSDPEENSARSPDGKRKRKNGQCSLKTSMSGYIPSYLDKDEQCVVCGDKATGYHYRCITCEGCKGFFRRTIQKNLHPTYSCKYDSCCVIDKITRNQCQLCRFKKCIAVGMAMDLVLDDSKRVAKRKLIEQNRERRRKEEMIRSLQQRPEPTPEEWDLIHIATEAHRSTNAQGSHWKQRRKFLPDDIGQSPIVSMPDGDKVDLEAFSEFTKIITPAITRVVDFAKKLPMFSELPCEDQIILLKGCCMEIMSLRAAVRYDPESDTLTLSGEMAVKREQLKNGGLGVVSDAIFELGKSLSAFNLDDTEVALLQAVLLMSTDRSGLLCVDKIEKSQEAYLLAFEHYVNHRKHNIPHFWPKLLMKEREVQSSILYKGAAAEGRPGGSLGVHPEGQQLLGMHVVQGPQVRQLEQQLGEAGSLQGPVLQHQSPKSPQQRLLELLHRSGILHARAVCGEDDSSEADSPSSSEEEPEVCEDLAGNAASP

Consider `CC(CCO)CCc1ccccc1` (configuration not stated), for which the compound was classed as inactive in [1], in [2] and in assay [3].

For `Cc1ccc(C(=O)c2cc(O)c(O)c([N+](=O)[O-])c2)cc1`, the outcome in [1], in [2] and in assay [3] was inactive.

On to `CC(=O)O[C@]1(C(C)=O)CC[C@H]2[C@@H]3C[C@H](C)C4=CC(=O)CC[C@]4(C)[C@H]3CC[C@@]21C`, for which the AC50 in [1] was 2.91 µM (active); in [2], 2.34 µM (active); in assay [8], 10 µM (active). Besides, the result in assay [4], in [5], in assay [6], in assay [7] and in [9] was inactive.

In the case of `CCCCCCCCC=O`, the result in assay [1], in assay [4], in assay [5], in [6], in assay [7] and in [8] was inactive.

On to `O=c1[nH]nnc2ccccc12`, for which the compound was classed as inactive in assay [1] and in assay [3].

On to `CCCCCCC#CC(=O)OC`, for which the call in assay [1] and in [3] was inactive.

On to `C=COCCOCCOCCOC=C`, for which the outcome in [1] and in assay [3] was inactive.

Consider `C=C(C)C(=O)OCCOC(=O)CC(C)=O`, for which the compound was called inactive in [2].

On to `Cc1ccc(C=O)s1`, for which the call in assay [1] and in assay [3] was inactive.

Regarding `CC(C)Oc1ccccc1O`, the compound was classed as inactive in assay [1], in [3], in assay [4], in [5], in assay [6] and in [7]. Moreover, the result in assay [8] and in assay [9] was inactive.

For the compound `CCCC/C=C\CCCCCCCCCC=O`, in [2], the AC50 was 6.07 µM (active).

On to `Cc1cc(C2(c3cc(C)c(O)cc3C)OS(=O)(=O)c3ccccc32)c(C)cc1O`, for which the compound was called inactive in [1], in assay [2], in assay [4], in assay [5], in assay [6] and in [7]. For the same compound, the outcome in assay [8] and in assay [9] was inactive.

On to `Nc1ccc(S(=O)(=O)O)c(N)c1`, for which the compound was called inactive in assay [2].

`O=C1O[C@@H]2[C@@H](O)[C@H](O)O[C@@H]2[C@H]1O`: the result in assay [2] was inactive.

On to `CC(=O)[C@H]1CC[C@H]2[C@@H]3CC=C4C[C@@H](O)CC[C@]4(C)[C@H]3CC[C@]12C`, for which the call in assay [1], in [4], in assay [5], in [6], in assay [7] and in assay [8] was inactive. Moreover, the result in [9] was inactive.

As for `CCCC[n+]1ccccc1`, the call in assay [2] was inactive.

In the case of `Nc1cccc(S(=O)(=O)c2cccc(N)c2)c1`, the compound was classed as inactive in assay [1] and in assay [3].

For `CCCCCCCCCCCCCCCC(=O)O`, in assay [2], the compound was called inactive.

On to `C#C[C@]1(O)CC[C@H]2[C@@H]3CCC4=Cc5oncc5C[C@]4(C)[C@H]3CC[C@@]21C`, for which the AC50 in assay [1] was 120 µM (active); in assay [2], 154 µM (active); in [4] it was 1.49 µM (active); in assay [5], 33.4 µM (active); in assay [8], 20 µM (active). Moreover, the outcome in [6] and in [7] was inactive.

On to `CCCCC/C=C/C=C/C=O`, for which the compound was classed as inactive in [1] and in [3]. In addition, the AC50 in [4] was 30.1 µM (active); in [5], 20 µM (active); in assay [6] it was 29.4 µM (active); in assay [7] it was 36.3 µM (active); in assay [8], 20 µM (active).

For the compound `CCCCO`, the call in [1] and in assay [3] was inactive.

For the compound `CN(C)C(=N)N=C(N)N`, the result in assay [1] and in assay [3] was inactive.

As to `C=CCOC(=O)CCC1CCCCC1`, the outcome in [1], in assay [4], in assay [5], in assay [6], in assay [7] and in [8] was inactive.

Take `Clc1sc(Cl)c(Cl)c1Cl`: in assay [2], the result was inactive.

Regarding `CC(C)(C)c1cc(CCC(=O)NN)cc(C(C)(C)C)c1O`, in assay [2], the outcome was inactive.

For the compound `O=C1c2ccccc2C(=O)N1SC1CCCCC1`, the AC50 in assay [2] was 44.4 µM (active).

Consider `OC[C@H]1O[C@H](O[C@]2(CCl)O[C@H](CCl)[C@@H](O)[C@@H]2O)[C@H](O)[C@@H](O)[C@H]1Cl`, for which the result in assay [1], in assay [3], in [4], in assay [5], in [6] and in assay [7] was inactive. Also, the outcome in assay [8] and in [9] was inactive.

Turning to `CC1COc2ccccc2N1C(=O)C(Cl)Cl` (configuration not stated), the compound was called inactive in [1], in [3], in [6], in [7] and in [9]. Besides, the AC50 was 20 µM (active) in assay [4], 5.26 µM (active) in assay [5] and 7.04 µM (active) in assay [8].

Consider `CC(C)C1CCC(O)CC1` (configuration not stated), for which the call in [1] and in [3] was inactive.

On to `COc1cc(C=O)ccc1OC(=O)C(C)C`, for which the call in assay [1], in assay [2], in assay [4], in assay [5], in [6] and in [7] was inactive. Further, in [8], the result was inactive.

As to `CC1(C)[C@H]2CC[C@]1(C)[C@H](O)C2`, the outcome in assay [2] was inactive.

On to `CC(=O)C=CC1=C(C)CCCC1(C)C`, for which the AC50 in [2] is 43.9 µM (active).

Regarding `O=C[C@@H](O)[C@H](O)[C@H](O)CO`, the result in assay [1] and in assay [3] was inactive.

As to `C=CC(C)(O)CCC=C(C)CCC=C(C)C` (configuration not stated), the AC50 in assay [2] is 27.3 µM (active).

As for `O=C(OCc1ccccc1)C(=O)OCc1ccccc1`, the compound was called inactive in assay [2].

With `Cc1ccc(Nc2ccc(O)c3c2C(=O)c2ccccc2C3=O)cc1`, the call in [1], in assay [4], in assay [5], in assay [6], in assay [7] and in assay [8] was inactive. Moreover, the result in assay [9] was inactive.

As to `N#Cc1ccc(CC(=NNC(=O)Nc2ccc(OC(F)(F)F)cc2)c2cccc(C(F)(F)F)c2)cc1`, the call in [1], in assay [4], in [5], in assay [6], in [7] and in assay [8] was inactive.

As for `NC(N)=NC(=O)c1nc(Cl)c(N)nc1N`, the compound was called inactive in assay [1] and in [3].

In the case of `CCCCCCCCCCCCN(CCCCCCCCCCCC)CCCCCCCCCCCC`, the compound was called inactive in assay [2] and in [3].

As for `CC(=O)[O][Al][O]C(C)=O`, the AC50 in [2] is 44.5 µM (active). The compound was classed as inactive in assay [3].

`CC(C)(CO)[N+](=O)[O-]`: the outcome in assay [3] was inactive.
